PubChem BioAssay (Tox21)
Inconclusive results are not listed. The source made the active and inactive calls. Unless noted, calls come from the whole dose curve.

Key:
[1] = qHTS assay to identify small molecule agonists of the vitamin D receptor (VDR) signaling pathway - cell viability counter screen (AID 743224; active = well fitted curve in the direction sought with a large enough effect in the repeat runs; an effect the other way counts as inactive or inconclusive; note: % is set by controls: 0 for no effect and ±100 for the full control effect; nearly all actives have a fitted effect of over 50% in size); conditions: VDR-bla HEK293T viability, CellTiter-Glo luminescence, 16 h; series mostly up to 62.6 µM
Outline: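 In parallel with the bla FRET readout, cytotoxicity toward VDR-bla cells after 16 h compound exposure was assessed by CellTiter-Glo, with luminescence recorded after a 30 min room-temperature incubation.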

[2] = qHTS assay to identify small molecule antagonists of the vitamin D receptor (VDR) signaling pathway - cell viability counter screen (AID 743225; active = well fitted curve in the direction sought with a large enough effect in the repeat runs; an effect the other way counts as inactive or inconclusive; note: % is set by controls: 0 for no effect and ±100 for the full control effect; nearly all actives have a fitted effect of over 50% in size); conditions: VDR-bla HEK293T viability, CellTiter-Glo luminescence, 16 h; series mostly up to 61 µM
Outline: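 Cytotoxicity counter screen read by CellTiter-Glo luminescence (30 min, room temperature) in the same wells as the VDR-bla antagonist readout. HEK 293T VDR-UAS-bla cells had 16 h at 37C with compound and 3 nM (final) 1-alpha,25-dihydroxyvitamin D3, then 2 h with FRET substrate.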

[3] = qHTS assay to identify small molecule agonists of the NFkB signaling pathway (AID 1159509; active = well fitted curve in the direction sought with a large enough effect in the signal ratio in the repeat runs, not every such curve was filed as active; the % refers to the signal ratio; note: % is set by controls: 0 for no effect and ±100 for the full control effect); conditions: NFkB-bla ME-180 cells, beta-lactamase FRET ratio, 5 h; series mostly up to 61 µM
Outline: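 Readout: FRET fluorescence, 405 nm excitation, 460/530 nm emission; beta-lactamase expression disrupts FRET. Cells: ME-180 stably carrying NF-kB-driven bla reporter. Compound exposure 5 hr, 37 C, 5% CO2.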

[4] = qHTS assay to identify small molecule agonists of the NFkB signaling pathway - cell viability counter screen (AID 1159515); conditions: NFkB-bla ME-180 viability, CellTiter-Glo luminescence, 5 h; series mostly up to 61 µM; note: % is set by controls: 0 for no effect and ±100 for the full control effect; nearly all actives have a fitted effect of over 55% in size
Outline: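 Plate 2,000 NFkB-bla ME-180 cells/well; incubate overnight. Add compounds, 5 hr at 37 C. Add FRET substrate, 1.5 hr RT. Add CellTiter-Glo, 30 min RT; read luminescence.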

[5] = qHTS assay to identify small molecule agonists of the endoplasmic reticulum stress response signaling pathway (AID 1159516; active = well fitted activation curve with a large enough effect in the signal ratio in the repeat runs, not every such curve was filed as active; the % refers to the signal ratio; note: % is set by controls: 0 for no effect and ±100 for the full control effect); conditions: ESRE-bla HeLa, ER stress beta-lactamase reporter, 5 h; series mostly up to 61 µM
Outline: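 Beta-lactamase expression from the ER stress response element in HeLa reporter cells is quantified with the LiveBLAzer B/G FRET substrate, read at 405 nm excitation after 2 hr at room temperature, following 5 hr compound treatment at 37 C.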

[6] = qHTS assay to identify small molecule agonists of the endoplasmic reticulum stress response signaling pathway - cell viability counter screen (AID 1159517); conditions: ESRE-bla HeLa viability, CellTiter-Glo luminescence, 5 h; series mostly up to 61 µM; note: % is set by controls: 0 for no effect and ±100 for the full control effect; nearly all actives have a fitted effect of over 50% in size
Outline: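 Steps: seed 1,500 ESRE-bla HeLa cells per well; incubate overnight at 37 C, 5% CO2; add compounds in DMSO for 5 hr; run FRET substrate 2 hr RT; add CellTiter-Glo, wait 30 min, read luminescence.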

[7] = qHTS assay to identify small molecule antagonists of the retinoid-related orphan receptor gamma (ROR-gamma) signaling pathway - cell viability counter screen (AID 1159520; active = well fitted curve in the direction sought with a large enough effect in the repeat runs; an effect the other way counts as inactive or inconclusive; note: % is set by controls: 0 for no effect and ±100 for the full control effect; nearly all actives have a fitted effect of over 50% in size); conditions: Tet-on RORgamma CHO cells viability, ATP luminescence, 16 h; series mostly up to 92.4 µM
Outline: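 Tet-on ROR gamma CHO cells were given compounds for 2 hr, then doxycycline hyclate at 1 uM final, and incubated 16 hr at 37 C. Viability was measured as ATP content by CellTiter-Glo luminescence.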

[8] = biological target: Nuclear receptor ROR-gamma (Homo sapiens) (UniProt P51449); test: qHTS assay to identify small molecule antagonists of the retinoid-related orphan receptor gamma (ROR-gamma) signaling pathway (AID 1159521; active = well fitted curve in the direction sought with a large enough effect in the repeat runs; an effect the other way counts as inactive or inconclusive); conditions: Tet-on RORgamma CHO cells, RORE-luciferase, 16 h; series mostly up to 92.4 µM
Outline: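 Antagonist read-out: drop in luminescence (ONE-Glo) from an RORE-LUC reporter in CHO cells with doxycycline-inducible ROR-gamma; 2 hr compound pretreatment, 1 uM doxycycline, 16 hr incubation at 37 C.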

[9] = qHTS assay to identify small molecule agonists of the AP-1 signaling pathway - cell viability counter screen (AID 1159525); conditions: ME-180 AP-1-bla cells viability, ATP luminescence, 5 h; series mostly up to 76.8 µM; note: nearly all actives have a fitted effect of over 55% in size
Outline: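 Same-well cytotoxicity counter screen of the Tox21 10K library in ME-180 cells. The readout is ATP-dependent luminescence after 5 h compound treatment. Data are normalised to DMSO and tetra n-octyl ammonium bromide controls.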

[10] = qHTS assay to identify small molecule agonists of the AP-1 signaling pathway (AID 1159526); conditions: ME-180 (cervical carcinoma) AP-1-bla reporter, beta-lactamase FRET ratio, 5 h; series mostly up to 76.8 µM; note: % is set by controls: 0 for no effect and ±100 for the full control effect

COc1cc2c(cc1OC)CN(C(=O)[C@H](C)N[C@@H](CCc1ccccc1)C(=O)O)[C@H](C(=O)O)C2
inactive: outcome [1] | outcome [2] | outcome [3] | outcome [4] | outcome [5] | outcome [6] | outcome [7] | outcome [8] | outcome [9] | outcome [10]

Cc1cc(-c2ccccc2)nnc1NCCN1CCOCC1
inactive: outcome [1] | outcome [2] | outcome [3] | outcome [4] | outcome [5] | outcome [6] | outcome [7] | outcome [8] | outcome [9] | outcome [10]

N[C@@H](Cc1ccc(O)cc1)C(=O)O
inactive: activity change, negative = cytotoxicity [1] 18.1% [at 13.2 µM] | viability change, negative = cytotoxic [2] 7.41% [at 6.95 µM] | activation [3] -0.279% [at 6.95 µM] | activity, negative = cytotoxic [4] 9.74% [at 6.95 µM] | activation [5] -0.0263% [at 6.95 µM] | activity change, negative = cytotoxicity [6] 2.71% [at 6.95 µM] | activity, negative = cytotoxicity [7] 1.78% [at 8.39 µM] | activity change, negative = inhibition [8] 1.55% [at 8.39 µM] | viability change, negative = cytotoxic [9] 1.17% [at 6.97 µM] | activation [10] -1.16% [at 6.97 µM]

C=CC/C=C/C
inactive: outcome [1] | outcome [2] | outcome [3] | outcome [4] | outcome [5] | outcome [6] | outcome [7] | outcome [8] | outcome [9] | outcome [10]

C=Cc1ccc(C(C)(C)C)cc1
inactive: outcome [1] | outcome [2] | outcome [3] | outcome [4] | outcome [5] | outcome [6] | outcome [7] | outcome [8] | outcome [9] | outcome [10]

CCC(C)OC(C)CC (stereo not given)
inactive: outcome [1] | outcome [2] | outcome [3] | outcome [4] | outcome [5] | outcome [6] | outcome [7] | outcome [8] | outcome [9] | outcome [10]

COC(=O)CCCCC(=O)O
inactive: outcome [1] | outcome [2] | outcome [3] | outcome [4] | outcome [5] | outcome [6] | outcome [7] | outcome [8] | outcome [9] | outcome [10]

Cn1c(=O)c2c(ncn2CCO)n(C)c1=O
inactive: outcome [1] | outcome [2] | outcome [3] | outcome [4] | outcome [5] | outcome [6] | outcome [7] | outcome [8] | outcome [9] | outcome [10]

Cc1ncc([N+](=O)[O-])n1CC(C)O (stereo not given)
inactive: outcome [1] | outcome [2] | outcome [3] | outcome [4] | outcome [5] | outcome [6] | outcome [7] | outcome [8] | outcome [9] | outcome [10]

CC(=O)O[Si](C)(OC(C)=O)OC(C)=O
inactive: outcome [1] | outcome [2] | outcome [3] | outcome [4] | outcome [5] | outcome [6] | outcome [7] | outcome [8] | outcome [9] | outcome [10]

O=S(=O)(O)c1ccc2c(N=Nc3ccc(S(=O)(=O)O)c4ccccc34)c(O)c(S(=O)(=O)O)cc2c1
inactive: activity change, negative = cytotoxicity [1] -0.166% [at 5.95 µM] | viability change, negative = cytotoxic [2] 6.08% [at 6.95 µM] | activation [3] 0.493% [at 6.95 µM] | activity, negative = cytotoxic [4] 6.88% [at 6.95 µM] | activation [5] -2.39% [at 6.95 µM] | activity change, negative = cytotoxicity [6] 0.511% [at 6.95 µM] | activity, negative = cytotoxicity [7] -3.34% [at 8.39 µM] | viability change, negative = cytotoxic [9] 6.35% [at 6.97 µM] | activation [10] -3.05% [at 6.97 µM]

CC(=O)O[C@H]1C[C@@H]2CC[C@@]1(C)C2(C)C
inactive: outcome [1] | outcome [2] | outcome [3] | outcome [4] | outcome [5] | outcome [6] | outcome [7] | outcome [9] | outcome [10]

O=C(O)[C@H](O)c1ccccc1
inactive: outcome [1] | outcome [2] | outcome [3] | outcome [4] | outcome [5] | outcome [6] | outcome [7] | outcome [9] | outcome [10]

Nc1nnnn1-c1ccccc1
inactive: outcome [1] | outcome [2] | outcome [3] | outcome [4] | outcome [5] | outcome [6] | outcome [7] | outcome [9] | outcome [10]

CCc1occc(=O)c1O
inactive: outcome [1] | outcome [3] | outcome [4] | outcome [5] | outcome [6] | outcome [7] | outcome [9] | outcome [10]

CN(C)CC/C=C1/c2ccccc2COc2ccc(CC(=O)O)cc21
inactive: outcome [1] | outcome [2] | outcome [3] | outcome [4] | outcome [5] | outcome [6] | outcome [7] | outcome [9] | outcome [10]

CC(=O)c1cc(C)oc1C
inactive: outcome [1] | outcome [3] | outcome [4] | outcome [5] | outcome [6] | outcome [7] | outcome [9] | outcome [10]

Cc1ccc(C(C)NC(=O)[C@@H](NC(=O)OC(C)C)C(C)C)cc1 (stereo not given in full)
inactive: outcome [1] | outcome [2] | outcome [3] | outcome [4] | outcome [5] | outcome [6] | outcome [7] | outcome [9] | outcome [10]

CCCCCCCCCOC(=O)CCCCC(=O)OCCCCCCC
inactive: outcome [1] | outcome [2] | outcome [3] | outcome [4] | outcome [5] | outcome [6] | outcome [7] | outcome [8] | outcome [9] | outcome [10]
